In one test the test system is FLT1. The conditions noted are these: concentration: 1 μM, replicates: in singlicate; n = 1.
Another test concerns FLT3-autoinhibited. Particulars: concentration: 1 μM, replicates: in singlicate; n = 1.
The subject of a further test is FLT3. The conditions noted are these: concentration: 1 μM, replicates: in singlicate; n = 1.
The test system of a further test is FLT4. Particulars: concentration: 1 μM, replicates: in singlicate; n = 1.
Another test concerns FRK. Particulars: concentration: 1 μM, replicates: in singlicate; n = 1.
Another test concerns FYN. The conditions noted are these: concentration: 1 μM, replicates: in singlicate; n = 1.
A further test has as its system GAK. Particulars: concentration: 1 μM, replicates: in singlicate; n = 1.
A further test has as its system T1, GCN2(Kin.Dom.2,S808G).
T1 construct: gene EIF2AK4
The conditions noted are these: concentration: 1 μM, replicates: in singlicate; n = 1.

A further test has as its system GRK1. The conditions noted are these: concentration: 1 μM, replicates: in singlicate; n = 1.
The subject of a further test is T2, GRK2.
T2 construct: gene ADRBK1
The conditions noted are these: concentration: 1 μM, replicates: in singlicate; n = 1.

The next test concerns T3, GRK3.
T3 construct: gene ADRBK2
Particulars: concentration: 1 μM, replicates: in singlicate; n = 1.

The next test concerns GRK4. The conditions noted are these: concentration: 1 μM, replicates: in singlicate; n = 1.
In another test the test system is GRK7. The conditions noted are these: concentration: 1 μM, replicates: in singlicate; n = 1.
For the next test, the system named is GSK3A. Particulars: concentration: 1 μM, replicates: in singlicate; n = 1.
For another test, the system named is GSK3B. The conditions noted are these: n = 1.
Another test deals with T4, HASPIN.
T4 construct: gene GSG2
Particulars: concentration: 1 μM, replicates: in singlicate; n = 1.

Another test relates to HCK. The conditions noted are these: concentration: 1 μM, replicates: in singlicate; n = 1.
For the next test, the system named is HIPK1. The conditions noted are these: concentration: 1 μM, replicates: in singlicate; n = 1.
A further test has as its system HIPK2. Particulars: concentration: 1 μM, replicates: in singlicate; n = 1.
Another test deals with HIPK3. Particulars: concentration: 1 μM, replicates: in singlicate; n = 1.
[1] abbreviates: concentration: 1 μM, replicates: in singlicate.

Like-named read-outs stand apart in the source and are kept apart here.
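Note: KINOMEscan kinase panel screen.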

With `CS(=O)(=O)CCNCc1nc(-c2ccc3ncnc(Nc4ccc(OCc5ccccc5)c(Cl)c4)c3c2)cs1.Cl` [GW582764], the “%Inh” value in the test with FLT1 was determined as 5%; in the test on FLT3-autoinhibited it was 0%; in the test on FLT3, 0%; in the test with FLT4, 0%; with FRK it was 2%; in the test on FYN it was 0%. In addition, the “%Inh” value is 0% in the test on GAK; 0% in the test with GCN2(Kin.Dom.2,S808G); 0% with GRK1; 0% in the test on GRK2; 99.4% in the test with GRK3; 4% in the test with GRK4. Further, the “%Inh” value stood at 0% in the test on GRK7; 20% in the test with GSK3A; 3% with GSK3B (setting [1]); 32% in the test with HASPIN; 0% with HCK; 0% in the test on HIPK1. Further, the “%Inh” value in the test with HIPK2 and in the test on HIPK3 was 0% throughout.
In the case of `Cc1ccc(NC(=O)Nc2ccc(Cl)cc2)cc1-c1ccc(C(=O)Nc2ccncc2)cc1` [GSK1398472], the “%Inh” value is listed as 27% in the test with FLT1; 3% with FLT3-autoinhibited; 22% in the test on FLT3; 0% in the test with FLT4; 31% in the test with FRK; 0% in the test with FYN. For the same molecule, the “%Inh” value with GAK was determined as 0%; with GCN2(Kin.Dom.2,S808G), 17%; with GRK1, 0%; in the test with GRK2, 0%; in the test on GRK3, 17%; in the test with GRK4, 25%. Further, the “%Inh” value in the test on GRK7 stood at 0%; in the test with GSK3A it was 0%; in the test on GSK3B (setting [1]) it was 7%; with HASPIN, 0%; with HCK, 0%; in the test on HIPK1, 0%. Besides, the “%Inh” value was 0% with HIPK2 and 5% in the test on HIPK3.
`Fc1ccc(-c2nc[nH]c2-c2ccncc2)cc1` [SB-217360]: the “%Inh” value is 0% in the test with FLT1; 0% with FLT3-autoinhibited; 5% in the test on FLT3; 9% with FLT4; 0% with FRK; 0% in the test with FYN. In addition, the “%Inh” value is given as 57% in the test with GAK; 0% in the test with GCN2(Kin.Dom.2,S808G); 25% in the test with GRK1; 0% in the test with GRK2; 11% in the test on GRK3; 19% in the test with GRK4. Also, the “%Inh” value with GRK7 stood at 0%; with GSK3A it was 0%; in the test on GSK3B (setting [1]), 13%; in the test on HASPIN it was 57%; in the test on HCK, 20%; in the test on HIPK1, 34%. The entries for the “%Inh” value with HIPK2 and in the test with HIPK3 were 10% and 7%, respectively.
Consider `NS(=O)(=O)c1cccc(N/C=C2\C(=O)Nc3ccc(S(=O)(=O)Cc4c(Cl)cccc4Cl)cc32)c1` [GSK398099], for which the “%Inh” value with FLT1 was 12%; in the test with FLT3-autoinhibited, 0%; with FLT3 it was 0%; in the test on FLT4 it was 0%; in the test with FRK, 0%; in the test with FYN, 35%. Besides, the “%Inh” value in the test with GAK is on record as 18%; with GCN2(Kin.Dom.2,S808G), 0%; with GRK1, 0%; in the test on GRK2 it was 0%; with GRK3, 0%; with GRK4, 0%. For the same molecule, the “%Inh” value with GRK7 was found to be 0%; with GSK3A, 0%; with GSK3B (setting [1]), 20%; in the test on HASPIN, 4%; in the test with HCK, 0%; in the test with HIPK1, 0%. The “%Inh” value in the test with HIPK2 came to 0%; with HIPK3 it was 12%.
For `COc1ccc(CSc2nnc(-c3ccc4ncsc4c3)o2)cc1C(F)(F)F`, the “%Inh” value with FLT1 amounted to 0%; in the test with FLT3-autoinhibited it was 0%; in the test on FLT3 it was 0%; with FLT4, 10%; in the test with FRK, 0%; in the test on FYN, 0%. Also, the “%Inh” value in the test with GAK worked out at 0%; with GCN2(Kin.Dom.2,S808G) it was 0%; in the test with GRK1, 0%; with GRK2, 0%; in the test on GRK3 it was 1%; in the test on GRK4 it was 18%. Moreover, the “%Inh” value was found to be 0% in the test on GRK7; 98.4% in the test with GSK3A; 89% with GSK3B (1 µM); 45% with HASPIN; 0% with HCK; 38% in the test on HIPK1. Besides, the “%Inh” value in the test with HIPK2 and with HIPK3 was 0% each time.
Turning to `Fc1ccc(-c2nn3cccc(F)c3c2-c2ccncc2)cc1` [GW475620], the “%Inh” value with FLT1 is 27%; in the test on FLT3-autoinhibited it was 2%; with FLT3 it was 0%; in the test with FLT4, 25%; in the test with FRK, 14%; with FYN, 16%. The “%Inh” value is on record as 65% in the test on GAK; 0% in the test on GCN2(Kin.Dom.2,S808G); 0% in the test with GRK1; 6% in the test on GRK2; 0% in the test on GRK3; 26% in the test with GRK4. The “%Inh” value is given as 0% in the test on GRK7; 0% with GSK3A; 11% in the test with GSK3B (setting [1]); 5% in the test on HASPIN; 15% in the test on HCK; 0% with HIPK1. The figures for the “%Inh” value in the test on HIPK2 and in the test on HIPK3 were 0% and 4%, respectively.
`COc1cccc(CNC(=O)NC2CCN(c3ccnc(Nc4ccc(F)cc4)n3)C2)c1` (stereo not shown) [GSK1379723]: the “%Inh” value in the test on FLT1 stood at 31%; in the test on FLT3-autoinhibited, 0%; in the test on FLT3 it was 0%; in the test with FLT4, 12%; in the test on FRK, 16%; in the test on FYN it was 0%. Moreover, the “%Inh” value in the test on GAK amounted to 12%; in the test with GCN2(Kin.Dom.2,S808G), 0%; in the test with GRK1, 13%; in the test on GRK2, 0%; in the test with GRK3, 37%; in the test on GRK4, 6%. The “%Inh” value was found to be 5% in the test on GRK7; 11% in the test with GSK3A; 13% with GSK3B (setting [1]); 0% in the test with HASPIN; 0% in the test on HCK; 0% with HIPK1. The entries for the “%Inh” value in the test on HIPK2 and in the test on HIPK3 were 0% and 36%, respectively.
With `Cc1ccc(NC(=O)c2ccc(Cl)cc2)cc1-c1ccc(C(=O)Nc2ccncc2)cc1` [GSK1398467], the “%Inh” value in the test with FLT1 amounted to 37%; with FLT3-autoinhibited, 0%; in the test with FLT3, 0%; in the test on FLT4, 2%; with FRK it was 30%; in the test with FYN, 0%. Further, the “%Inh” value in the test on GAK was found to be 1%; with GCN2(Kin.Dom.2,S808G) it was 0%; in the test on GRK1, 0%; in the test with GRK2 it was 0%; in the test on GRK3, 24%; with GRK4, 0%. In addition, the “%Inh” value with GRK7 is 0%; in the test with GSK3A it was 3%; with GSK3B (setting [1]), 17%; in the test on HASPIN, 0%; in the test on HCK, 0%; in the test on HIPK1, 0%. Also, the “%Inh” value turned out to be 0% in the test with HIPK2 and 3% in the test on HIPK3.
`CCn1c(-c2c(N)noc2C)nc2cnccc21` [SB-737856]: the “%Inh” value in the test with FLT1 was 20%; with FLT3-autoinhibited, 0%; in the test with FLT3, 0%; in the test with FLT4, 0%; in the test on FRK, 11%; in the test with FYN it was 3%. Further, the “%Inh” value in the test on GAK is listed as 21%; with GCN2(Kin.Dom.2,S808G) it was 7%; with GRK1 it was 0%; with GRK2 it was 0%; in the test on GRK3 it was 42%; in the test with GRK4 it was 6%. The “%Inh” value in the test with GRK7 amounted to 0%; in the test with GSK3A, 0%; in the test with GSK3B (setting [1]), 2%; with HASPIN it was 0%; in the test on HCK, 0%; in the test with HIPK1, 0%. In addition, the “%Inh” value with HIPK2 and in the test with HIPK3 was 0% throughout.
Take `Fc1ccc(-c2nc3n(c2-c2ccncc2)CCS3)cc1` [GI98581]: the “%Inh” value is given as 35% in the test with FLT1; 0% in the test with FLT3-autoinhibited; 0% in the test with FLT3; 12% in the test on FLT4; 14% in the test with FRK; 22% in the test with FYN. Moreover, the “%Inh” value in the test on GAK was determined as 53%; with GCN2(Kin.Dom.2,S808G), 3%; in the test with GRK1 it was 0%; in the test with GRK2 it was 0%; with GRK3, 21%; in the test on GRK4 it was 0%. The “%Inh” value with GRK7 was found to be 0%; in the test on GSK3A, 14%; in the test on GSK3B (setting [1]), 19%; in the test on HASPIN, 13%; in the test on HCK, 0%; in the test on HIPK1 it was 0%. Moreover, the “%Inh” value in the test on HIPK2 and in the test with HIPK3 was 0% in each case.
As for `COc1ccc(Nc2nccc(N3CCC(NC(=O)C(C)c4ccc(Cl)cc4)C3)n2)cc1` (stereo not shown) [GSK1379735], the “%Inh” value in the test with FLT1 is given as 21%; with FLT3-autoinhibited, 5%; in the test on FLT3, 10%; with FLT4, 5%; in the test on FRK, 0%; in the test on FYN, 15%. The “%Inh” value was found to be 11% in the test on GAK; 9% in the test on GCN2(Kin.Dom.2,S808G); 7% with GRK1; 0% with GRK2; 20% in the test with GRK3; 31% with GRK4. Also, the “%Inh” value came out at 0% with GRK7; 34% in the test on GSK3A; 0% with GSK3B (setting [1]); 13% in the test on HASPIN; 0% in the test with HCK; 0% in the test on HIPK1. The “%Inh” value in the test with HIPK2 was 0%; in the test on HIPK3 it was 4%.

The record behind these values is publication PMC5540273 (PLoS ONE, 2017).
